Laboratory results reported in PubChem BioAssay AID932 (The Scripps Research Institute Molecular Screening Center, 2007).
Screen size: about 200,000 compounds; about 5,100 (2.5%) were called active. The sample as a whole holds a higher share of actives than the screen did. A number with no mark means an inactive call.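 How the source made its calls: active means activation above the screen-wide mean activation plus 3 SD (cut at about 130% in these data); inactive means the rest.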

Experiment: STAT1 signaling activators, primary screen, cell-based, HTS, luciferase reporter (AID 932);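 further: raw ratio to IFN-gamma control signal so 100% means no change and 0% no light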
Details: NIH 3T3 STAT1-luciferase reporter, IFN-gamma, luminescence; at 5.5 µM; active compounds read high; 100% = IFN-gamma alone, no compound

First: COc1ccccc1CNC(=O)C1Cc2ccccc2C(=O)O1 (centres undefined)
Second: COc1ccccc1CNC(=O)c1ccc(SC)cc1OC
The activation (% of control) of the first is lower: 102% for the first, 109% for the second.

First: C#CCOCCOCCOCCNc1nc(N2CCN(C(=O)[C@H](Cc3ccc(O)cc3)n3cc(C(N)CC(C)C)nn3)CC2)nc(N2CCN(C(=O)[C@H](CCC(=O)O)n3cc(C(N)[C@H](C)CC)nn3)CC2)n1 (some centres undefined)
Second: O=C(c1ccc2c(c1)N(Cc1ccc(F)cc1)C(=O)c1ccccc1S2(=O)=O)N1CCN(c2ccccn2)CC1
The activation (% of control) of the first is higher: 99.5% for the first, 97.5% for the second.

Going from `CCOC(=O)N1CCN(Cc2nc(Cc3cccc(C(F)(F)F)c3)no2)CC1` to `CCOC(=O)N1CCN(c2cc(C)c([N+](=O)[O-])cc2F)CC1`, the activation (% of control) falls from 97.5% to 77.6%.

Compared with `COc1ccc(CC(=O)NCc2nnc(SCC(=O)Nc3nccs3)n2C)cc1`, `COc1ccc(C)cc1NC(=O)CSc1nnc(CC(=O)Nc2ccccc2F)n1C` is higher in activation (% of control): 91.2% for the first, 92.1% for the second.

Compared with `c1ccc(CCc2nc(-c3ccncc3)no2)cc1`, `Cc1ccc(C2=Nc3c(ccc4ccccc34)C(c3ccncc3)=NN2)cc1` is lower in activation (% of control): 117% for the first, 37.3% for the second.

First: COc1ccc(-c2noc(COc3ccc(Cl)c(C)c3)n2)cc1
Second: Cc1ccc2nc(-c3ccc(NC(=O)c4cccnc4)cc3)oc2c1
The activation (% of control) of the first is higher: 93.9% for the first, 93.8% for the second.

First: CCCOc1ccc(NC(=O)C2OC3OC(C)(C)OC3C3OC(C)(C)OC23)cc1 (centres undefined)
Second: COc1ccc(NC(=S)NCCNC(C)=O)cc1
The activation (% of control) of the first is lower: 95.5% for the first, 103% for the second.

Going from `CCn1c(CNS(=O)(=O)c2ccc(Cl)cc2)n[nH]c1=S` to `Cc1ccc(NCc2n[nH]c(=S)n2-c2ccccc2)cc1Cl`, the activation (% of control) rises from 94.3% to 114%.

Going from `O=C1/C(=C\c2ccccc2Cl)SC(=S)N1CCC(=O)N1CCCc2ccccc21` to `Cn1cccc1/C=C1\SC(=O)N(CC(=O)Nc2ccc(F)cc2)C1=O`, the activation (% of control) rises from 98.2% to 100%.

Compared with `O=C(CN1CCCCC1)Nc1ccccc1Cl`, `COCCN(CCOC)C(=S)Nc1ccccc1Cl` is lower in activation (% of control): 103% for the first, 91.7% for the second.

Going from `CCN(CC)CC(=O)Nc1sc2c(c1C(=O)c1ccccc1C)CCC2` to `CC1=CC2=NC(=O)CC(C)(C(=O)N(CC(=O)NC(C)(C)C)Cc3ccccc3)N2C=C1` (centres undefined), the activation (% of control) rises from 100% to 106%.

Going from `CCOC(=O)c1cc(-c2ccc(F)cc2)n(CC(=O)NCc2ccccn2)c1C` to `COCCNC(=O)C(OC(=O)c1cccs1)c1ccc(F)cc1` (centres undefined), the activation (% of control) falls from 96.2% to 93.1%.

First: CO/N=C(\N)c1ccc([N+](=O)[O-])cc1
Second: COc1cccc(NCCC(=O)c2cccc([N+](=O)[O-])c2)c1
The activation (% of control) of the first is lower: 97.7% for the first, 116% for the second.

Compared with `O=C(NCc1cn2ccsc2n1)Nc1ccc(Cl)cc1`, `Cc1ccc(NC(=O)OCc2cncs2)cc1` is higher in activation (% of control): 102% for the first, 118% for the second.

Going from `O=C(Nc1ccccc1)c1nnsc1S(=O)(=O)c1ccc(Cl)cc1` to `O=C(Nc1ccccc1)c1cccnc1Nc1ccccc1`, the activation (% of control) rises from 90% to 99.2%.

Going from `CCCC(C)C(=O)NCc1ccncc1` (centres undefined) to `CC(=O)Nc1ccc(OCC(=O)NCc2ccc(C)cc2)cc1`, the activation (% of control) falls from 96.3% to 95.8%.

First: CC1=C(C(=O)N(C)C)C(c2ccccc2OC(F)F)NC(=O)N1 (centres undefined)
Second: COCCn1c(N)c(N(Cc2ccccc2)C(=O)C2CCCCC2)c(=O)[nH]c1=O
The activation (% of control) of the first is higher: 104% for the first, 98% for the second.

First: CC[N+]1(CC)CC2=Cc3ccccc3CC2C1 (centres undefined)
Second: c1ccc2[nH]c(NCCN3CCOCC3)nc2c1
The activation (% of control) of the first is higher: 106% for the first, 99.9% for the second.

Going from `Cc1cc(NC(=O)CSc2nccn2-c2ccc([N+](=O)[O-])cc2)no1` to `CCc1ccc2c(c1)C(c1ccc([N+](=O)[O-])cc1)=NNC(c1ccccc1)=N2`, the activation (% of control) rises from 95.1% to 95.2%.

First: COc1cc(SC)ccc1C(=O)Nc1cc(C)ccn1
Second: Cc1ccc(-n2nc3cc(C)c(NC(=O)c4cccnc4)cc3n2)cc1
The activation (% of control) of the first is lower: 102% for the first, 118% for the second.

Compared with `O=C(NCc1ccccc1)C1=C[C@@H](c2ccc(C(F)(F)F)cc2)C[C@@H](OCc2ccc(CO)cc2)O1`, `CN(c1ccccc1)S(=O)(=O)c1ccc(Cl)c(C(=O)NCCc2c[nH]c3ccccc23)c1` is lower in activation (% of control): 106% for the first, 95% for the second.

Compared with `Cc1ccc(C2NC(C(=O)O)CS2)cc1` (centres undefined), `Cc1ccc(C(=O)NC2CCN(C(=O)N3CCOCC3)CC2)cc1` is lower in activation (% of control): 106% for the first, 98.8% for the second.

First: CN(C)c1ccnc(Nc2ccc(F)cc2)c1C#N
Second: CC(=O)OC(COc1ccc(F)cc1)Cn1cnc2ccccc21 (centres undefined)
The activation (% of control) of the first is lower: 98.2% for the first, 103% for the second.

First: Cc1oc2cc([N+](=O)[O-])c(O)c([N+](=O)[O-])c2c1C(=O)c1ccc(Br)cc1
Second: CCCc1nc2ccccc2c(C(=O)OCC(=O)c2ccc3c(c2)NC(=O)CO3)c1CC
The activation (% of control) of the first is lower: 94% for the first, 100% for the second.

`COc1cc(N=Cc2c(O)[nH]c3ccccc23)cc(OC)c1OC` and `COc1ccc(OC)c(N=Cc2c(O)[nH]c3ccccc23)c1` are the same in activation (% of control): 115% for the first, 115% for the second.

Compared with `CCC(CC)c1nnc(NC(=O)c2nn(C)c(=O)c3ccccc23)s1`, `COCc1c(C(=O)OCc2c(C)noc2C)oc2ccccc12` is lower in activation (% of control): 102% for the first, 100% for the second.

Compared with `CN(CCOc1ccc(Br)cc1)CC(=O)Nc1cccc(S(=O)(=O)NC2=NCCC2)c1`, `COc1ccc(Br)cc1CN(C)CC(=O)Nc1cc(Cl)cc(Cl)c1` is higher in activation (% of control): 97.5% for the first, 105% for the second.

Compared with `CCN(CC)S(=O)(=O)c1ccc(OC(C)C)c(N)c1`, `CCOc1ccc(CCN2C(=O)c3cccnc3C2=O)cc1OCC` is lower in activation (% of control): 98.6% for the first, 96.9% for the second.

First: O=C(NC1CC1)c1cccc(Br)c1
Second: S=C(Nc1cccc(Br)c1)N1CCn2cccc2C1c1cccnc1 (centres undefined)
The activation (% of control) of the first is higher: 98.5% for the first, 90.5% for the second.

Compared with `CCCCc1ccc(NC(=S)NCCCN2CCOCC2)cc1`, `O=C(Cn1c(-c2ccccn2)nc2ccccc21)NCCN1CCOCC1` is higher in activation (% of control): 96.5% for the first, 101% for the second.

Going from `O=C(Nc1cccc(-c2nc3ncccc3o2)c1)c1ccco1` to `O=C(Nc1ccc2nccnc2c1)c1ccco1`, the activation (% of control) rises from 98.8% to 127%.

Compared with `COc1ccc(-c2nn(-c3ccccc3)cc2/C=C\C(=O)N2CCOCC2)cc1[N+](=O)[O-]`, `COc1cc(S(=O)(=O)N2CCOCC2)ccc1NC(=O)COc1ccc(N(C)S(=O)(=O)c2ccc(C)cc2)cc1` is lower in activation (% of control): 102% for the first, 88.9% for the second.

Compared with `CCn1nc(C)c(CN2CCN(Cc3ccc(OC)c(C)c3C)C(CCO)C2)c1C` (centres undefined), `C/C=C/c1ccc(OCCCCN2CCC(C)CC2)c(OC)c1` is lower in activation (% of control): 98.9% for the first, 98.3% for the second.

Going from `CC(C)C(=O)Nc1ccc(C(=O)NNC(=O)c2cccs2)cc1` to `Cc1ccc(C)c(NC(=O)CCC(=O)NNC(=O)c2cccs2)c1`, the activation (% of control) falls from 102% to 101%.

Going from `C=CS(=O)c1sc(Cl)c(N2CCOCC2)c1[N+](=O)[O-]` (centres undefined) to `CC1CCCCC1NC(=O)CN1CCC(O)(c2ccc3c(c2)OCO3)CC1` (centres undefined), the activation (% of control) rises from 86.3% to 102%.

Compared with `O=[N+]([O-])c1cccc(Nc2c3ccccc3nc3ccccc23)c1`, `CC(=O)Nc1ccc(NC(=O)COc2ncnc3ccccc23)cc1` is lower in activation (% of control): 98% for the first, 93.2% for the second.

First: O=C(CCc1nc2ccccc2c(=O)[nH]1)OCC(=O)c1cccc(Cl)c1
Second: O=C(NCCc1c[nH]c2ccccc12)C(=O)NCC1CCCO1 (centres undefined)
The activation (% of control) of the first is lower: 93.7% for the first, 109% for the second.

Compared with `COc1ccc(NC(=O)/C(C#N)=C\c2cc(OC)c(OCc3ccc(C(=O)O)cc3)cc2Br)cc1`, `COC(=O)N/N=C/c1ccc(/C=N/NC(=O)OC)cc1` is higher in activation (% of control): 96.6% for the first, 103% for the second.

Compared with `COc1ccc(NC(=S)Nc2ccccc2Cl)cn1`, `O=C(C[n+]1ccccc1)N/N=C/c1ccc(O)cc1` is higher in activation (% of control): 88.6% for the first, 97.6% for the second.

First: c1ccc2c(c1)CSc1sccc1C2=C1CCNCC1
Second: CCn1c(SCC(=O)N(C)C2CCS(=O)(=O)C2)nnc1-c1cccs1 (centres undefined)
The activation (% of control) of the first is higher: 98.4% for the first, 97.1% for the second.

`CN(C)/C=C/C(=O)c1cnc2sccn2c1=O` showed an activation (% of control) of 105%.

For `Cc1cc(Cl)ccc1OCc1nc(-c2ccncc2)no1`, the activation (% of control) was 151% (active).
In the case of `O=C(Nc1ccccc1Cl)/C(Cl)=C(\Cl)S(=O)c1ccccc1` (centres undefined), the activation (% of control) was 201% (active).
With `O=C(Nc1ccc(Cl)cc1)c1ccsn1` the activation (% of control) was 145% (active).
With `COc1cc(SC)ccc1C(=O)NCCOc1ccccc1Cl` the activation (% of control) was 141% (active).
For `CCOc1ccc2c(c1)C(c1ccc(C)cc1)=NNC(c1ccc(C)cc1)=N2`, the activation (% of control) was 131% (active).
For `CC(C)c1ccc(Nc2ncccc2C#N)cc1`, the activation (% of control) was 135% (active).
With `COc1ccc(N=Cc2c(O)[nH]c3ccccc23)cc1OC` the activation (% of control) was 145% (active).
With `Cc1cc2nc(-c3ccc(NC(=O)c4cccnc4)cc3)oc2cc1C` the activation (% of control) was 137% (active).
With `O=C(NC1CC1)c1ccc(-c2ccccc2)cc1` the activation (% of control) was 131% (active).
In the case of `O=C(Nc1ccc2oc(-c3ccccc3F)nc2c1)c1ccco1`, the activation (% of control) was 170% (active).
With `c1ccc2cc3c(NCCN4CCOCC4)ccnc3cc2c1` the activation (% of control) was 137% (active).
For `Cc1ccc(C(=O)NNC(=O)c2cccs2)cc1`, the activation (% of control) was 130% (active).
With `CC(=O)Nc1ccc(Nc2c3ccccc3nc3ccccc23)cc1` the activation (% of control) was 137% (active).
For `Cc1ccc(C(=O)COC(=O)c2cccc(N3C(=O)c4c(C)nc5ccccc5c4C3=O)c2)cc1C`, the activation (% of control) was 149% (active).
With `O=C(NCCc1c[nH]c2ccccc12)c1cc2ccccc2oc1=O` the activation (% of control) was 143% (active).
With `COc1ccc(NC(=O)/C(Cl)=C(/Cl)S(=O)Cc2ccc(C)cc2)cn1` (centres undefined) the activation (% of control) was 222% (active).
For `COc1ccc(CS(=O)/C(Cl)=C(/Cl)C(=O)Nc2ccc(OC)nc2)cc1` (centres undefined), the activation (% of control) was 279% (active).
In the case of `Cc1nonc1C(=O)N/N=C/c1ccc(O)cc1`, the activation (% of control) was 135% (active).
